The list is not random: actives were taken first. Their share in the collection is about 2.9%.
MEKK3 PB1 HTS: modulators (inhibitors or enhancers) of MEK5 binding to human MEKK3 PB1 domain; Q99759; 290,000 tested, 1.4% active; binding response (% of control), % at 10 µM; bead-based flow cytometry, Alexa488-MEK5 binding to MEKK3; actives lie on both sides; 0 = blocked by unlabeled MEK5, 100 = vehicle;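 active means binding response more than 3 SD above or below the average of its plate-row segment, actives on both sides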;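 further: Alexa488 bead fluorescence after subtracting the streptavidin-only scavenger bead signal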
MEKK2wt PB1 HTS: raises or lowers MEK5 binding to wildtype human MEKK2 PB1 domain. AID 1531. bead flow cytometry, Alexa488-MEK5 binding to MEKK2 WT; actives lie on both sides. 290,000 tested, 1.1% active. Q9Y2U5. binding response (% of control), % at 10 µM; in the data active means binding response below about 67% or above about 130%
MEKK2mut PB1 HTS: signal of MEK5 binding to mutant human MEKK2 PB1 domain; percent response, % at 10 µM; 290,000 tested, 0.35% active; bead flow cytometry, Alexa488-MEK5 binding to MEKK2 mutant; in the data active means percent response above about 24%, passing the limit was not always enough
ABCB6 inh MLPCN: blocks the human ABCB6 transporter. AID 602162. K562-ABCB6 porphyrin accumulation, flow cytometry, 1 h; hits give low values. fluorescence ratio to DMSO, % at 10 µM. 360,000 tested, 0.19% active;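 active means fluorescence ratio to DMSO below 75%, the collection mean minus 3 SD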;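 further: signal is porphyrin accumulated inside mitochondria; 100% equals median channel fluorescence of DMSO control wells; lower ratio means ABCB6 inhibition with less porphyrin fluorescence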
Target sequence (Q9NP58 whole entry, looked up): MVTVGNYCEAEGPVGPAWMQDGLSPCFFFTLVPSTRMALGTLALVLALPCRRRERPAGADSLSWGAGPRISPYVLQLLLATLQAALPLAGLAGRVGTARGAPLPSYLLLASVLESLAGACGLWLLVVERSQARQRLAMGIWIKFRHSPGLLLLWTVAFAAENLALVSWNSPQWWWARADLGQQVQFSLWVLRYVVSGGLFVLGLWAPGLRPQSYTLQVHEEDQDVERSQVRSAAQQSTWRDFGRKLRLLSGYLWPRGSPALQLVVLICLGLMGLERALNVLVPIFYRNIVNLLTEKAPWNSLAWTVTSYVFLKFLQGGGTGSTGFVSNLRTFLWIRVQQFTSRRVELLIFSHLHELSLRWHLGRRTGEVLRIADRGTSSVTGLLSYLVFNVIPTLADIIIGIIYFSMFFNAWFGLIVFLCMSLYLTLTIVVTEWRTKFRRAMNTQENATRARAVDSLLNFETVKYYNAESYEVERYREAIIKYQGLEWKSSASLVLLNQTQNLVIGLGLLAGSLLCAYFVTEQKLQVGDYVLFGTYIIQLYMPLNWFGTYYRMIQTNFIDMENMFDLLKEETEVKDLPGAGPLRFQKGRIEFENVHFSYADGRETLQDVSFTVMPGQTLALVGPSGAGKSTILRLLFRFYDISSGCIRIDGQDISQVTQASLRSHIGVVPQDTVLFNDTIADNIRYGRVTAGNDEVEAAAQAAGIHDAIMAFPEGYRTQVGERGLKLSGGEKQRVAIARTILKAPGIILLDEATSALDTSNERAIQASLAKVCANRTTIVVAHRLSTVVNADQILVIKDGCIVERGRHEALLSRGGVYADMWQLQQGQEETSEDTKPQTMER
CRFR2-BP antag: CRF-BP/CRF-R2 complex antagonism | HEK293 CRF-R2/CRF-BP, CRF-induced calcium fluorescence | inhibition, % at 11.8 µM | 350,000 tested, 0.59% active | AID 588475;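 active means inhibition of the ligand-induced calcium signal above about 50% at the single tested concentration, limit read from the data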
CRFR2-BP ag: agonists of human CRF-binding protein/CRF-R2 receptor complex; HEK293 CRF-R2/CRF-BP, calcium dye fluorescence (FLIPR); percent of saturating CRF peptide response; activation, % at 13.2 µM; 350,000 tested, 0.46% active;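 active means activation of at least 50%, plus an integration ratio under a set limit after plate pattern correction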;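 further: plate controls were neutral control wells without compound for no effect and CRF at EC100 for full effect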
* hit, by the source's call; / = no result shown; [ ] = another dose, or the depositor's remark.

SMILES | MEKK3 PB1 HTS | MEKK2wt PB1 HTS | MEKK2mut PB1 HTS | ABCB6 inh MLPCN | CRFR2-BP antag | CRFR2-BP ag
CCCCCN(C(=O)CCC(=O)OC(C)C(=O)NC1CCCCC1)c1c(N)n(CCCC)c(=O)[nH]c1=O (stereo not drawn) | / | / | / | 96 | 2 | 4
CCn1c(C)c(C)c2cc(C(=O)NCCCN3CCCC3)ccc21 | 104 | 144* | 14 | 107 | 6 | 0
CC(C)OCCCN1C(=O)c2[nH]nc(-c3ccccc3O)c2C1c1cccc(Cl)c1 (stereo not drawn) | 138* | 110 | 3 | 101 | -19 | 1
O=C(CCCn1c(=O)oc2ccccc21)NNC(=O)COc1ccc(F)cc1 | / | / | / | 90 | -3 | 0
Cc1ccc(NC(=O)CN2C(=O)NC3(CCCCC3)C2=O)cc1S(=O)(=O)N1CCOCC1 | / | / | / | 91 | -2 | -2
COc1ccc(C(=O)CSc2nc3nn(-c4ccccc4)c(=O)c-3c3n2CCCCC3)c(OC)c1 | / | / | / | 95 | 24 | -1
O=c1cc(-c2ccc([N+](=O)[O-])cc2)nc2cc(-c3ccc(F)cc3)[nH]n12 | 102 | 102 | 16 | 103 | 75* | -3
CC(=O)Nc1ccc(NC(=O)COc2ccc([N+](=O)[O-])cc2)cc1 | 94 | 98 | -9 | 95 | 60* | -1
Cc1cccc(-n2c(C)nc3cc(C(=O)NCCN4CCOCC4)ccc32)c1 | / | / | / | 98 | -7 | 0
Cc1ccc(S(=O)(=O)/N=C2/NC(=O)/C(=C/c3ccc(Br)o3)S2)cc1 | 98 | 99 | -1 | 91 | 55* | -2
CCOc1ccc(NC(=O)CSc2ccc3nnc(-c4cccnc4)n3n2)cc1 | 93 | 95 | 0 | 100 | 125* | 1
COc1ccc(C(CNC(=O)c2cccc(S(=O)(=O)Nc3ccc(F)cc3)c2)N2CCOCC2)cc1 (stereo not drawn) | / | / | / | 96 | -11 | -1
CC1(C)CC(=O)C=C(CN2C(=O)c3ccccc3C2=O)C1=O | / | / | / | 103 | 7 | -1
Cc1ccccc1N1CCN(C2CCCN(C(=O)c3cnsn3)C2)CC1 (stereo not drawn) | 77*[inhibitor] | 65*[inhibitor] | -13 | 97 | -12 | -1
CCNc1nc(C)nc2c1oc1ccccc12 | 101 | 103 | 1 | 67* | 34 | 1
CCNC(=O)CSc1nc2cc([N+](=O)[O-])ccc2n1-c1cccc(C(F)(F)F)c1 | 105 | 119 | 20 | 101 | 26 | -1
CCOC(=O)C(CCCOc1ccc(C)cc1)C(=O)OCC | 102 | 103 | 4 | 99 | 16 | 6
CCOc1cccc(C(=O)NC(=S)Nc2ccc(N3CCN(CC)CC3)cc2)c1 | 108 | 130 | 12 | 94 | -53 | -2
Cc1csc(NC(=O)Cc2ccccc2[N+](=O)[O-])n1 | 101 | 103 | 1 | 101 | -128 | 208*
Oc1ccccc1N=N/C(=N/Nc1ccccc1O)c1ccccc1 | / | / | / | 98 | -21 | -2
COc1ccc(CCNC(=O)c2cccc([N+](=O)[O-])c2)cc1OC | / | / | / | 102 | 28 | 1
N/C(Cc1ccccc1Sc1ccccc1)=N\O | 92 | 92 | -2 | 103 | 61* | -1
CCc1ccc(CNc2ccc3c(c2)ncn3C(C)(C)C)cc1 | 99 | 111 | 7 | 100 | -41 | 8
NC(=O)c1ccc(NC(=O)COC(=O)c2ccc(Br)o2)cc1 | / | / | / | 101 | 3 | 0
CCOc1ccccc1N(C)C(=O)Cn1ncc2c([nH]c3ccccc32)c1=O | 101 | 100 | 2 | 99 | 94* | 7
SMILES | MEKK3 PB1 HTS | MEKK2wt PB1 HTS | MEKK2mut PB1 HTS | ABCB6 inh MLPCN | CRFR2-BP antag | CRFR2-BP ag
O=C(CSc1nc2ccccc2c(=O)n1-c1ccccc1)N1CCC1 | 101 | 95 | -5 | 95 | 25 | 1
CC(C)C(NC(=O)c1ccc2c(c1)OCO2)C(=O)N/N=C/c1cccs1 (stereo not drawn) | 88 | 92 | -3 | 105 | 14 | -10
CCc1ccccc1SCc1noc(C(=O)NCC2CCCO2)c1C(=O)O (stereo not drawn) | 109 | 107 | 6 | 101 | -2 | 0
COc1cccc(N2CCN(C(=O)c3ccc(Cl)c(NC4=NC5CS(=O)(=O)CC5S4)c3)CC2)c1 (stereo not drawn) | 98 | 97 | 0 | 102 | 6 | 0
CCCCc1ccc(NC=C2C(=O)OC3(CCCCC3)OC2=O)cc1 | 106 | 103 | -2 | 91 | -204 | 145*
Cc1ccc(/C=C/c2nc3ccccc3s2)s1 | 102 | 106 | 2 | 100 | -9 | 12
C=CCN(C(=O)c1csnn1)C(C(=O)NC1CCCC1)c1c(F)cccc1Cl (stereo not drawn) | 105 | 153* | 14 | 91 | 4 | -3
CCc1cc(=O)oc2c3c(cc(OCC(=O)N[C@H](C(=O)O)[C@H](C)CC)c12)OC(C)(C)CC3 | 104 | 103 | 10 | 97 | 3 | -1
CC(NC(=O)C(NS(=O)(=O)c1cccc2nsnc12)C(C)C)c1ccccc1 (stereo not drawn) | 102 | 105 | 2 | 102 | 6 | 1
CN1CCc2c(sc(/N=C/c3cccs3)c2C(N)=O)C1 | 101 | 105 | 4 | 108 | -9 | 60*
C#CCNC(=O)C1=C[C@H](c2ccc3c(c2)OCO3)[C@@H](CCCO)[C@H](OCC)O1 | 106 | 103 | 8 | 97 | 81* | -1
Cc1ccc(N2C(=O)C3C4C=CC(CC4)C3C2=O)cc1[N+](=O)[O-] (stereo not drawn) | 98 | 100 | 4 | 95 | 73* | 2
C=CCn1cnc2c(c1=O)c1nc3ccccc3nc1n2/N=C/c1cccc(OC)c1OC | / | / | / | 93 | 54* | 0
CC(NS(=O)(=O)c1cn(C)c(=O)n(C)c1=O)c1ccccc1 (stereo not drawn) | 106 | 112 | 8 | 101 | 15 | -1
Cc1ccc2c(cnn2C(=O)CCC(=O)N2CCCCC2)c1 | 100 | 104 | 2 | 101 | 71* | -2
CCc1nnc(NC(=O)C2CCC(CNc3c(N4CCC(C)CC4)c(=O)c3=O)CC2)s1 (stereo not drawn) | 105 | 102 | 5 | 96 | -1 | 0
O=C(CCN1CCCCC1)c1ccc2c(c1)OCO2 | 106 | 105 | 6 | 92 | 51* | -2
CCOC(=O)c1c(C)[nH]c(C(=O)CN(C)CC(=O)Nc2ccccc2C(F)(F)F)c1C | / | / | / | 93 | 0 | 0
Cc1ccc(Sc2ccc(CO)cc2[N+](=O)[O-])cc1 | 99 | 97 | -1 | 101 | 51* | -1
